Values of other authors as cited in PubChem BioAssay AID977611.
Several values for one entry are separate records, joined by “and”; a condition that tells them apart may be missing. Identical values can stand only once. Out of some 3,900 compounds screened, about 3,900 (100%) were called active. Cut-off not given; nearly all actives show Kd up to about 4200 µM. So high a share suggests a set chosen from earlier hits. Some of the results follow.

Assay: PubChem AID 977611
Conditions: PDB protein-ligand complexes, literature Kd

Compound | Kd
O=P(O)(O)OC1C(OP(=O)(O)O)C(OP(=O)(O)O)C(OP(=O)(O)O)C(OP(=O)(O)O)C1OP(=O)(O)O (stereo not drawn) | 180 nM (active)
Nc1ncnc2c1ncn2[C@@H]1O[C@H](COP(=O)(O)OP(=O)(O)O)[C@H]2O[C@]3(O[C@H]21)C([N+](=O)[O-])=CC([N+](=O)[O-])=CC3[N+](=O)[O-] (stereo partly drawn) | 2100 nM (active)
NC(=O)c1ccc[n+]([C@@H]2O[C@H](COP(=O)([O-])OP(=O)(O)OC[C@H]3O[C@@H](n4cnc5c(N)ncnc54)[C@H](O)[C@@H]3O)[C@@H](O)[C@H]2O)c1 | 80 µM (active) and 63.7 µM (active)
